Potency and affinity values are given separately. Inconclusive results are not listed. Unmarked numbers belong to inactive results. How the calls were made is not given here.
Assay: non-specific cell cytotoxicity, dose response, cytotoxicity control for PAX8 inhibitor project, plate reader, dry powder samples (AID 743021)
Conditions: cell line, non-specific cytotoxicity counter-screen; series mostly up to 35 µM; activity change, negative = cytotoxicity: at the top concentration

| Compound | activity change, negative = cytotoxicity |
| --- | --- |
| C[C@@H]1CCCCO[C@@H](CN(C)Cc2ccc(C(F)(F)F)cc2)[C@@H](C)CN([C@@H](C)CO)C(=O)c2cc(NS(=O)(=O)c3ccc(F)cc3)ccc2O1 | -12.7% [at 30 µM] |
| COc1ccc(NC(=O)Nc2ccc3c(c2)C(=O)N([C@@H](C)CO)C[C@@H](C)[C@@H](CN(C)CC2CCCCC2)OCCCC[C@@H](C)O3)cc1 | -33.9% |
| COC(=O)[C@]12CCCCC=C1N(Cc1ccc(Cl)cc1Cl)C(=O)[C@H](CC(=O)N1CCN(C(=O)c3ccco3)CC1)C2 | -17.3% |
| CC1(Cc2ccc(OC(F)(F)F)cc2)C(=O)Nc2ccc(S(=O)(=O)NC3CCCCC3)cc21 (stereo unspecified) | -19.8% [at 16 µM] |
| C[C@@H]1CN([C@H](C)CO)C(=O)c2cc(NC(=O)Nc3ccc(F)cc3)ccc2O[C@@H](C)CCCCO[C@@H]1CN(C)Cc1ccc2c(c1)OCO2 | -15.9% |
| COc1cccc(S(=O)(=O)N2CC[C@H]3[C@@H](CO)N(C)c4ccc(C#Cc5ccc(F)cc5)cc4[C@H]32)c1 | -3.69% |
| CCOc1ccc(C(CN2CCOCC2)C(C)=O)cc1OC (stereo unspecified) | 19.2% |
| C[C@@H]1CCCCO[C@H](CN(C)Cc2ccc(C(F)(F)F)cc2)[C@H](C)CN([C@@H](C)CO)C(=O)c2cc(NS(=O)(=O)c3cccs3)ccc2O1 | 6% |
| C[C@@H]1CN([C@@H](C)CO)C(=O)Cc2cc(NC(=O)NC3CCCCC3)ccc2O[C@@H]1CN(C)Cc1ccc(-c2ccccc2)cc1 | -2.96% |
| O=C(Nc1ccc(Cl)c(Cl)c1)N[C@@H]1CC[C@H](CCn2cc(C3CCCCC3)nn2)O[C@H]1CO | -25.7% |
| C[C@@H]1CCCCO[C@@H](CN(C)Cc2ccc(C(F)(F)F)cc2)[C@@H](C)CN([C@@H](C)CO)C(=O)c2cc(NS(=O)(=O)c3ccccc3)ccc2O1 | 15.2% |

From PubChem BioAssay
